High-throughput results deposited in PubChem by several laboratories.
In the library only some 2.8% were active in any assay of this set; here they are far more common.
HIF-2a inh – HIF-2a inhibition; actives 0.72% (n = 360,000); AID 624352; inhibition, % at 18.8 µM; 786-0 RCC cells HIF-2a reporter, luciferase luminescence, overnight;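 active means inhibition of the luminescence signal of 40% or more relative to plate controls, in a single-dose primary screen at 18.75 µM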
CF NFkB block – blocks PAF-induced NF-kB reporter in cystic fibrosis cells; KKLEB NF-kB-GFP reporter, GFP fluorescence overnight; actives 0.86% (n = 360,000); inhibition, % at 5 µM;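 active means at least 50% inhibition at 5 µM, scaled per plate between neutral and stimulator controls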;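 further: PAF is a Pseudomonas aeruginosa culture filtrate used as stimulus; plate controls were PAF-stimulated DMSO wells for no effect and unstimulated DMSO wells for full effect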
KKLEB cytotox – reduces viability of KKLEB cystic fibrosis airway cells; KKLEB CF airway cells viability, ATPlite luminescence, overnight; hits give low values; cells stimulated with P. aeruginosa culture filtrate; activity change (cytotoxicity), % at 5 µM; actives 0.36% (n = 360,000);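 active means corrected activity change at or below -50% at 5 µM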
MITF TRPM1 inh – reduces MITF-dependent TRPM1 promoter luciferase signal; actives 0.83% (n = 330,000); inhibition, % at 12.5 µM; SK-MEL-5 TRPM1 promoter luciferase, 24 h;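 active means mean inhibition across replicates of 60% or more, whatever share of single replicates reaches that level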
Beta2AR agonist – activates human beta-2 adrenergic receptor causing internalization; response, % (test concentration not listed); Am2.2-beta2AR cells, FAP receptor internalization, flow cytometry; actives 0.43% (n = 340,000); P07550;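 active means response above a set limit, near 3 SD of response in nonfluorescent compounds, cut at about 42% in these data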
Target sequence (P07550 whole entry, looked up): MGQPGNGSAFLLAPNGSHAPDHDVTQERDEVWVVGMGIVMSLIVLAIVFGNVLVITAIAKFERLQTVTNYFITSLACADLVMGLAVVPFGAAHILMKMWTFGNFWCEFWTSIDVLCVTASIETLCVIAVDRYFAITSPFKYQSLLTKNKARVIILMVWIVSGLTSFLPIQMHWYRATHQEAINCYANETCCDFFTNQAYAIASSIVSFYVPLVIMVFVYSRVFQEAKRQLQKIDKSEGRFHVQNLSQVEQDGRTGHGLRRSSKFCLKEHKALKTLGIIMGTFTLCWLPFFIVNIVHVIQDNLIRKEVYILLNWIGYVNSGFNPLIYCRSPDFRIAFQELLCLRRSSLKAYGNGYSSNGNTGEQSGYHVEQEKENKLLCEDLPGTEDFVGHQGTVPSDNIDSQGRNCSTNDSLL
Peg3 prom inh-1 – inhibitors of Peg3 promoter; HeLa PEG-Prom luciferase reporter, luminescence, overnight; inhibition, % at 20 µM; actives 1.7% (n = 360,000);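 active means inhibition of at least 50% at 20 µM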
B2AR ag CP1 – human beta-2 adrenergic receptor agonism, cherry pick | percent response (surface receptor), % at 10 µM | Am2.2-beta2AR cells, FAP surface receptor, flow cytometry; hits give low values | shares compounds with Beta2AR agonist | actives 25% (n = 1,100) | AID 540358;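 active means surface receptor percent response at or below 58%, roughly 3 SD from nonfluorescent compounds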
B2AR FAP counter – counter-screen for beta-2AR agonists: fluorescence in Am2.2 cells; 1,100 tested, under 10 active; FAP fluorogen flow cytometry, fluorescence counterscreen; hits give low values; calls only at 10 µM; shares compounds with Beta2AR agonist;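 active means percent response below a set limit in fluorescence channel 1 and below 50% in channel 8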
Peg3 prom inh-2 – Peg3 promoter inhibition confirmation | AID 602417 | HeLa PEG-Prom luciferase reporter, luminescence, overnight | shares compounds with Peg3 prom inh-1 | actives 84% (n = 1,300) | inhibition, % at 20 µM;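 active means at 20 µM dose, 40% or more inhibition averaged across four replicates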
HIF-2a inh conf – confirmation of HIF-2a inhibitors; inhibition, % at 18.8 µM; 786-0 RCC cells, HIF-2a luciferase reporter luminescence, overnight; actives 56% (n = 1,800); shares compounds with HIF-2a inh;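 active means mean inhibition across four replicates of at least 40 percent at the single tested concentration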
HIF-1a cs – HIF-1a inhibition counter-screen for HIF-2a hits | shares compounds with HIF-2a inh | MiaPaCa-2 HIF-1a luciferase reporter, desferoxamine, overnight | inhibition, % at 18.8 µM | actives 72% (n = 1,800) | AID 651589;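 active means mean inhibition of the reporter signal across four replicates at the single tested dose of 50% or more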
The depositor's hits bear a star; i = inactive; nt = not tested or not shown; + = active, no number.

SMILES | HIF-2a inh | CF NFkB block | KKLEB cytotox | MITF TRPM1 inh | Beta2AR agonist | Peg3 prom inh-1 | B2AR ag CP1 | B2AR FAP counter | others
O=[N+]([O-])c1ccc(C2C3C(c4ccccc4)=NC4(CCCC4)N32)cc1 (configuration not stated) | 16 | 5 | 0 | 4 | -18 | 13 | nt | nt
CCNCC(O)c1cccc(O)c1 (configuration not stated) | 0 | 0 | 5 | -2 | -7 | -5 | 106 | i
CC(NCc1ccccc1Cl)C(O)c1ccccc1 (configuration not stated) | -32 | -8 | -1 | -23 | 0 | -32 | 112 | i
O=C(NCP(=O)(Oc1ccccc1)Oc1ccccc1)OCc1ccccc1 | 11 | -14 | 0 | nt | nt | 8 | nt | nt
CCOC(=O)[C@]12Cc3cc(C)ccc3[C@H]1N(Cc1ccccc1)C(=O)c1ccccc12 | 17 | -24 | 15 | -1 | 12 | 65* | nt | nt | Peg3 prom inh-2=34
CC(NCc1ccc(Cl)c(Cl)c1)C(O)c1ccccc1 (configuration not stated) | -13 | 24 | -2 | 11 | 4 | 5 | 85 | i
CCOC(=O)c1c(-n2c(C)cc(C=C3C(=O)NC(=S)NC3=O)c2C)sc2c1CCCC2 | 77* | 34 | 5 | 64* | 13 | 109* | nt | nt | Peg3 prom inh-2=62*
c1ccc2c(c1)CSc1ccccc1C2C1=NCCN1 (configuration not stated) | 5 | 31 | -16 | -12 | 0 | 16 | nt | nt
C=C(C)CSc1nnc([C@@H](N)Cc2c[nH]c3ccccc23)o1 | 3 | -4 | 0 | 3 | -1 | 5 | nt | nt
CC1CN(c2ccc([N+](=O)[O-])cc2Cl)CCN1 (configuration not stated) | 1 | 6 | -7 | -2 | 6 | -13 | nt | nt
CC1=CC2OC3CC4OC(=O)C=CC=CC(C(C)O)OCC(O)C(C)CC(=O)OCC2(CC1O)C4(C)C31CO1 (configuration not stated) | 76* | 86* | -52* | 90* | 1 | 96* | nt | nt | Peg3 prom inh-2=98*;HIF-2a inh conf=73*;HIF-1a cs=105*
c1ccc(C2(N3CCCCC3)CCCCC2)cc1 | -3 | -13 | 21 | -3 | 0 | 1 | nt | nt
COc1ccc(OC)c([C@@H](O)[C@H](C)NC(C)(C)C)c1 | -5 | 11 | -5 | 11 | -5 | -1 | 121 | i
CCOc1cc(CNC(C)C(O)c2ccccc2)cc(Cl)c1OCC (configuration not stated) | 7 | 4 | -10 | 1 | 0 | 16 | 112 | i
c1cc2c(cc1[C@H]1OC[C@H]3[C@@H]1CO[C@H]3c1ccc3c(c1)OCO3)OCO2 | -100 | 21 | -11 | -8 | 2 | -131 | nt | nt
COc1cc(OC)cc(C(=O)Nc2ccc(Br)cc2C(=O)c2ccccc2)c1 | 9 | 11 | -8 | -2 | 2 | 5 | nt | nt
CC12CCC3C(CCC4C/C(=N/O)CCC43C)C1CCC2O (configuration not stated) | 26 | 2 | 0 | 18 | 4 | 49 | nt | nt
CC(=O)OC(C)(C)/C=C/C(=O)C(C)(O)C1[C@H](O)C[C@@]2(C)C3CC=C4C(CC[C@@H](O)C4(C)C)[C@]3(CO)C(=O)C[C@]12C (some centres not stated) | 72* | 91* | -92* | 85* | 52* | 84* | nt | nt | Peg3 prom inh-2=87*;HIF-2a inh conf=73*;HIF-1a cs=105*
CCCCC(CC)COCCCN=Cc1c(O)[nH]c(=S)[nH]c1=O (configuration not stated) | 25 | 26 | 8 | nt | -9 | 15 | nt | nt
OC12ONC(c3ccccn3)C1N1CCC2CC1 (configuration not stated) | -1 | -22 | 15 | 4 | 8 | -23 | 83 | i
O=C1NCN(c2ccccc2)C12CCN(C(CCc1ccccc1)c1nnnn1C1CCCC1)CC2 (configuration not stated) | 4 | 32 | -15 | nt | nt | 15 | nt | nt
Cc1[nH]c2ccc(OC(F)(F)F)cc2c1CCNCc1cccc([N+](=O)[O-])c1 | -26 | 13 | -14 | -13 | 9 | 82* | nt | nt | Peg3 prom inh-2=58*
CC[N+](CC)(CC)CC | 2 | 26 | 9 | -7 | -1 | -5 | nt | nt
COc1ccc2c(c1)C1OCCNC1CC2 (configuration not stated) | 4 | 0 | -9 | nt | nt | 1 | nt | nt
O=C(CN1CCOCC1)c1cccc2ccccc12 | -1 | 6 | -9 | 5 | -7 | 14 | nt | nt
SMILES | HIF-2a inh | CF NFkB block | KKLEB cytotox | MITF TRPM1 inh | Beta2AR agonist | Peg3 prom inh-1 | B2AR ag CP1 | B2AR FAP counter | others
CC(C)n1c(O)c(C2c3cc(Cl)ccc3Oc3[nH]c(=O)n(C(C)C)c(=O)c32)c(=O)[nH]c1=O (configuration not stated) | 94* | 91* | 1 | 102* | 59* | 115* | 48* | +
COc1cc(C(O)CNC(C)C)cc(F)c1OC (configuration not stated) | -14 | 3 | -2 | -6 | 1 | 0 | 112 | i
CC[n+]1c(/C=C/C=C/c2ccc(N(C)C)cc2)sc2ccccc21 | -19 | -26 | 18 | 71* | 46* | 65* | 105 | i
CC[n+]1c(-c2ccccc2)c2cc(N)ccc2c2ccc(N)cc21 | 2 | -66 | 0 | nt | 14 | 55* | nt | nt | Peg3 prom inh-2=87*
COc1ccc(CC2NCC(O)C2OC(C)=O)cc1 (configuration not stated) | 82* | 80* | -45 | 91* | 110* | 108* | 20* | + | HIF-2a inh conf=85*;HIF-1a cs=105*
COc1ccc(CC(C)NCCC(c2ccccc2)c2ccccc2)cc1 (configuration not stated) | -4 | -16 | -2 | 55 | 21 | 20 | 105 | i
COc1ccc(OC)c(C(O)C2CCCCN2)c1 (configuration not stated) | 19 | 8 | 3 | 9 | 2 | 19 | 109 | i
C=CCn1c(O)c(C(C)=Nc2cc(OC)ccc2OC)c(=O)[nH]c1=O | 12 | -14 | 1 | -15 | -8 | 1 | nt | nt
COc1ccc(CC2C(=O)NC(=O)NC2=O)c(OC)c1 | 3 | -12 | -7 | 3 | 3 | 3 | nt | nt
